{
  "source": "PubChem BioAssay (Tox21)",
  "note": "“And” between values parts separate entries of the source, which are not always exact repeats. Equal entries are not always repeated. Results filed as inconclusive are left out. Entries that show only a call come without a potency. Unmarked numbers belong to inactive results. The source made the active and inactive calls. The call rests on the fitted dose curve; in most records, active means well fitted activation curve with a large enough effect in the repeat runs; inconclusive means weak or mixed curves; inactive means flat fitted curve, though single readings scatter. Potency means the concentration at half of the fitted maximal effect.",
  "data": [
    {"assay": "A CellTox Green Cytotoxicity Assay to monitor cytotoxicity in HEK293 cells - 24 hour (AID 1224875); further: nearly all actives have a fitted effect of over 45% in size", "conditions": "CellTox Green fluorescence; series mostly up to 76.8 µM; activity change: at the top concentration", "text": "National Center for Advancing Translational Sciences [NCATS]\nNIH Chemical Genomics Center [NCGC]\nU.S. Environmental Protection Agency [EPA]\nNational Institutes of Environmental Health Sciences [NIEHS]\nNational Toxicology Program [NTP]\nCell-based models are critical for drug discovery. Determining the natural cytotoxic effects resulting from test compounds is an essential research activity. A CellTox Green Cytotoxicity Assay to monitor cytotoxicity in real time of continues cell culture during 40 hours of the compound treatment was used to screen Tox21 10K library compounds in Hek293 cells. CellTox Green Cytotoxicity Assay is a nonlytic, homogeneous, biofluorescent method to measure cytotoxicity in cell culture after experimental manipulation. The assay system uses a proprietary asymmetric cyanine dye that is excluded from viable cells but preferentially stains the dead cell's DNA. […] Viable cells produce no appreciable increases in fluorescence. Therefore, the fluorescence signal produced by the binding interaction with dead cell DNA is proportional to cytotoxicity.\nThe mixture of Hek293 cell suspension and reagents were dispensed at 600cells/6 ul/well in 1536-well tissue culture treated black solid bottom plates using a Multidrop dispenser. After the assay plates were incubated at a 37 C/5% CO2 incubator for 5 hours, 23 nL of compounds dissolved in DMSO, positive and negative controls was transferred to the assay plate by a pintool work station. The plates were incubated at 37 C for 40 hours. The fluorescence intensity were measured at 0h, 8h, 16h, 24h, 32h and 40h time points using ViewLux plate reader during compound treatment.", "units": {"activity change": "%"}, "values": [
      {"smiles": "CC(C)NC(C)C", "Potency": "inactive"},
      {"smiles": "Cc1cccc(N)c1N", "Potency": "inactive"},
      {"smiles": "Cc1ccc(OP(=O)(Oc2ccc(C)cc2)Oc2ccc(C)cc2)cc1", "Potency": "inactive"},
      {"smiles": "COC(=O)c1sccc1S(=O)(=O)NC(=O)Nc1nc(C)nc(OC)n1", "Potency": "inactive"},
      {"smiles": "NCc1cccnc1", "Potency": "inactive"},
      {"smiles": "C[C@]12CCC(=O)C[C@@H]1CC[C@@H]1[C@@H]2CC[C@]2(C)[C@@H](O)CC[C@@H]12", "Potency": "inactive"},
      {"smiles": "N#CCCCl", "Potency": "inactive"},
      {"smiles": "Oc1cc(Cl)c(Cl)cc1Cl", "Potency": "inactive"},
      {"smiles": "Nc1ccncc1", "Potency": "inactive"},
      {"smiles": "C1=Cc2cccc3cccc1c23", "Potency": "49 µM (active)"},
      {"smiles": "O=C1C=CC(=O)C=C1", "Potency": "inactive"},
      {"smiles": "Oc1cc(Cl)ccc1Cl", "Potency": "inactive"},
      {"smiles": "S=C1NCCN1", "Potency": "inactive"},
      {"smiles": "CCCCCc1cc(O)cc(O)c1", "Potency": "inactive"},
      {"smiles": "CCCCC(CC)COC(=O)c1ccc(C(=O)OCC(CC)CCCC)c(C(=O)OCC(CC)CCCC)c1", "note": "(stereo not given)", "Potency": "inactive"},
      {"smiles": "CCN(CC)C(=O)SCc1ccc(Cl)cc1", "Potency": "inactive"},
      {"smiles": "Oc1cc(Cl)ccc1Oc1ccc(Cl)cc1Cl", "Potency": "22.4 µM (active)"},
      {"smiles": "O=C(NC(=O)c1c(F)cccc1F)Nc1ccc(Cl)cc1", "Potency": "inactive"},
      {"smiles": "Nc1cccnc1", "Potency": "inactive"},
      {"smiles": "C=CCN(CC=C)C(=O)C(Cl)Cl", "Potency": "inactive"},
      {"smiles": "c1ccc(NNc2ccccc2)cc1", "Potency": "24.5 µM (active)"},
      {"smiles": "CCOP(=S)(OCC)O/N=C(\\C#N)c1ccccc1", "Potency": "inactive"},
      {"smiles": "Nc1ccc(-c2ccccc2)cc1", "Potency": "inactive"},
      {"smiles": "COP(=O)(OC)OC", "activity change": -15.3},
      {"smiles": "C=C(C)C(=O)OCC1CO1", "note": "(stereo not given)", "Potency": "inactive"},
      {"smiles": "CN(C)C(=O)Nc1ccc(Cl)cc1", "Potency": "inactive"},
      {"smiles": "NNC(N)=S", "activity change": -14.5},
      {"smiles": "Nc1ccc(Cl)cc1N", "Potency": "24.5 µM (active)"},
      {"smiles": "CC(C)=CC1C(C(=O)OCc2coc(Cc3ccccc3)c2)C1(C)C", "note": "(stereo not given)", "Potency": "inactive"},
      {"smiles": "O=C(CCl)c1ccccc1", "activity change": -1.08},
      {"smiles": "Brc1ccc(Oc2cc(Br)c(Br)cc2Br)c(Br)c1", "Potency": "inactive"},
      {"smiles": "CCCCC(CC)COC(=O)Cl", "note": "(stereo not given)", "Potency": "inactive"},
      {"smiles": "CC(C)(OOC(C)(C)c1ccccc1)c1ccccc1", "Potency": "48.3 µM (active) and 49 µM (active)"},
      {"smiles": "Cc1c(COC(=O)[C@@H]2[C@H](/C=C(\\Cl)C(F)(F)F)C2(C)C)cccc1-c1ccccc1", "Potency": "inactive"},
      {"smiles": "CCOC(=S)S", "Potency": "inactive"},
      {"smiles": "Clc1nc(Cl)nc(Cl)n1", "Potency": "inactive"},
      {"smiles": "c1ccc(P(c2ccccc2)c2ccccc2)cc1", "Potency": "inactive"},
      {"smiles": "C=CCc1ccc(OC)cc1", "Potency": "inactive"},
      {"smiles": "CCOc1cc(Oc2ccc(C(F)(F)F)cc2Cl)ccc1[N+](=O)[O-]", "Potency": "inactive"},
      {"smiles": "CC(C)C(=O)OCC(C)(C)C(OC(=O)C(C)C)C(C)C", "note": "(stereo not given)", "Potency": "inactive"}
    ]}
  ]
}
